# According to the supplement of paper PMC6522484:
# ± gives the standard deviation of the averaged measurements.
# System: DLD1
# Experiment: TCF/Wnt firefly luciferase reporter signal relative to plate median (fraction of plate median); higher = higher Wnt reporter signal
# Conditions: 5 µM; treatment time 24 h; reporter: 7TFP
# Method in brief: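 Library compounds, at a final 5 µM, stayed on reporter cells for 24 h. The cells were colorectal cancer lines stably transduced with lentiviral TCF/Wnt firefly luciferase reporters, seeded in 384-well plates 24 h before dosing. Firefly luciferase or CellTiterGlo luminescence from parallel plates was normalised to the plate median in webcellHTS2 (additive, no log transformation), and two independent replicates were averaged.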
row,Compound,TCF/Wnt firefly luciferase reporter signal
1,CN1CCC(=C2c3ccccc3Sc3ccccc32)CC1,0.874 ± 0.026
2,NCc1ccc(S(N)(=O)=O)cc1,1.03 ± 0.17
3,C/N=C(/NC#N)NCCSCc1csc(NC(=N)N)n1,1.12 ± 0.021
4,C[C@@H]1O[C@H]2O[C@@H]3[C@@H](C)OC(c4ccc5c(c4O)C(=O)c4ccc(C[C@@](C)(O)CC(=O)O)c(O)c4C5=O)C[C@H]3O[C@H]2CC1=O (stereo not given in full) [Fridamycin D],1.14 ± 0.057
5,"COc1ccc2c(c1)[C@@]1(C)CCC(=O)C[C@H]1CC2 [5beta-12-METHOXY-4,4-BISNOR-8,11,13-PODOCARPATRIEN-3-ONE]",1.18 ± 0.2
6,Cc1cc(O)cc(=O)o1,0.988 ± 0.1
7,CC(=O)OCC(=O)[C@@]1(O)CC[C@H]2[C@@H]3CCC4=CC(=O)C=C[C@]4(C)[C@H]3[C@@H](O)C[C@@]21C,1.08 ± 0.11
8,NC[C@H]1O[C@H](O[C@H]2[C@H](O)[C@@H](O[C@H]3O[C@H](CO)[C@@H](O)[C@H](N)[C@H]3O)[C@H](N)C[C@@H]2N)[C@H](N)[C@@H](O)[C@@H]1O,1.03 ± 0.035
9,CC(CN1c2ccccc2Sc2ccccc21)N(C)C (stereo not given),1.05 ± 0.15
10,CC(C)=CCc1c(O)cc2occ(-c3ccc4c(c3)OCO4)c(=O)c2c1O,1.02 ± 0.1
11,CO[C@H]1/C=C/O[C@@]2(C)Oc3c(C)c(O)c4c(O)c(c(/C=N/N5CCN(C)CC5)c(O)c4c3C2=O)NC(=O)/C(C)=C\C=C\[C@H](C)[C@H](O)[C@@H](C)[C@@H](O)[C@@H](C)[C@H](OC(C)=O)[C@@H]1C,1.01 ± 0.037
12,c1ccc2c(c1)CN1CCCC1=N2,0.935 ± 0.15
13,CC1(C)CC2C1CC[C@]1(CBr)CCC3C(CC(=O)O)C(=O)O[C@@]32C1 (stereo not given in full) [BROMO-3-HYDROXY-4-(SUCCIN-2-YL)-CARYOLANE gamma-LACTONE],1.08 ± 0.035
14,NC(=O)c1ccc[n+]([C@@H]2O[C@H](COP(=O)([O-])OP(=O)(O)OC[C@H]3O[C@@H](n4cnc5c(N)ncnc54)[C@H](O)[C@@H]3O)[C@@H](O)[C@H]2O)c1,1.1 ± 0.057
15,COc1ccc(C2C(=O)c3ccccc3C2=O)cc1,0.933 ± 0.095
16,N=C1C=CC(=C(c2ccc(N)cc2)c2ccc(N)cc2)C=C1,0.923 ± 0.057
17,CC(C(=O)O)c1ccc2c(c1)[nH]c1ccc(Cl)cc12 (stereo not given),1.04 ± 0.042
18,CO/N=C(\C(=O)N[C@@H]1C(=O)N2C(C(=O)O)=C(COC(C)=O)CS[C@H]12)c1csc(N)n1,1.01 ± 0.11
19,Cc1cc(N)c2ccccc2[n+]1CCCCCCCCCC[n+]1c(C)cc(N)c2ccccc21,0.751 ± 0.18
20,CCOc1ccc(Cc2nccc3cc(OCC)c(OCC)cc23)cc1OCC,0.99 ± 0.13

row,Compound,TCF/Wnt firefly luciferase reporter signal
1,Nc1nccs1,1.06 ± 0.13
2,CCC(C)C(=O)OC1[C@@H]2CC3=C4CC(=O)O[C@@H](c5ccoc5)[C@]4(C)CCC3[C@@](C)(C2=O)[C@@H](CC(=O)OC)C1(C)C (stereo not given in full),1.15 ± 0.15
3,CC(C)[C@@H]1CC[C@@H](C)C[C@H]1OC(=O)c1ccccc1,1.01 ± 0.19
4,CCCCC(=O)Oc1ccccc1C(=O)O,1 ± 0.052
5,NS(=O)(=O)c1cc(C2(O)NC(=O)c3ccccc32)ccc1Cl (stereo not given),0.958 ± 0.13
6,CC1Cc2ccccc2N1NC(=O)c1ccc(Cl)c(S(N)(=O)=O)c1 (stereo not given),0.967 ± 0.13
7,Clc1ccccc1CN1CCc2sccc2C1,0.934 ± 0.036
8,COc1cc(O)cc(OC)c1OC,0.941 ± 0.021
9,C#C[C@]1(OC(C)=O)CC[C@H]2[C@@H]3CCC4=CC(=O)CC[C@@H]4[C@H]3CC[C@@]21C,0.925 ± 0.022
10,CN1CCN(CC/C=C2/c3ccccc3Sc3ccc(S(=O)(=O)N(C)C)cc32)CC1,1.11 ± 0.078
11,COc1cccc2c1C(=O)c1c(O)c3c(c(O)c1C2=O)CC(O)(C(C)O)CC3OC1CC(NC=O)C(O)C(C)O1 (stereo not given) [Baumycin C2],1.17 ± 0.12
12,COc1ccc(-c2cc(=O)c3cc(OC)ccc3o2)cc1,1.17 ± 0.057
13,Oc1c(Cl)cc(Cl)c2cccnc12,1.03 ± 0.16
14,COC1=CC(=O)C(C(=O)c2ccccc2)=CC1=O,1.03 ± 0.09
15,CC(=O)OCC(=O)[C@@]1(O)CC[C@H]2[C@@H]3CCC4=CC(=O)CC[C@]4(C)[C@H]3C(=O)C[C@@]21C,1.05 ± 0.021
16,COc1ccc2c3c1O[C@H]1C[C@@H](O)C=C[C@@]31CCN(C)C2,0.9965 ± 0.0021
17,CCS(=O)(=O)CCn1c([N+](=O)[O-])cnc1C,0.869 ± 0.0028
18,CN1CCN(C2=Nc3ccccc3Oc3ccc(Cl)cc32)CC1,0.898 ± 0.21
19,COc1c2c(c(O)c3c4c(c(C)cc13)C1OC3(C(OC)OC)OC1C(O[C@H]1C[C@@H](O)[C@@](O)(C(C)=O)[C@H](C)O1)(O4)C3(O)CO)C(=O)C(O)CC2O[C@H]1C[C@@](C)(O)[C@H](OC(C)=O)[C@H](C)O1 (stereo not given in full) [Trioxacarcin B],0.739 ± 0.21
20,CC[C@H](C)[C@@H]1NC(=O)[C@H](C)NC1=O [Cyclo(alanylisoleucyl)],1.05 ± 0.028
